The list is not random: actives were taken first. Their share in the collection is about 4.3%.
Giardia killer: Small Molecules that selectively kill Giardia lamblia: qHTS; Giardia lamblia trophozoite viability; activity change, % at 7.66 µM, hits read low; 340,000 compounds, 0.15% hits; in the data active = activity change below about -80%; inconclusive = between about -30% and that limit;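 note: parasites exposed to compound for two days anaerobically before the ATP read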
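Giardia lamblia trophozoites (100 cells/well) were incubated with compounds for 48 h at 37 deg C under anaerobic conditions. Viability was read as ATP content by one-step luminescence after 15-30 min at room temperature.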
uPA generation: qHTS for Inhibitors of Cell Surface uPA Generation; cell surface uPA generation assay, qHTS; Potency, µM (top dose mostly 38.3 µM), most hits filed as inhibitors; 330,000 compounds, 0.31% hits; active = well fitted inhibition curve with a large enough effect; inconclusive = small, poorly fitted or top-dose-only effect; inactive = no such curve, though single readings can be large or run the other way; tested in mouse RAW 264.7 cells; note: nearly all actives have a fitted effect of over 55% in size
SW480 rerep: A quantitative high throughput screen for small molecules that induce DNA re-replication in SW480 colon adenocarcinoma cells | SW480 DNA re-replication, Hoechst DNA content imaging, 48 h | Potency, µM (series often up to 46.1 µM), most hits filed as activators | 340,000 compounds, 1.8% hits; note: nearly all actives have a fitted effect of over 55% in size
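SW480 cells exposed to compounds for 48 hr at 37 C, 5% CO2, then Hoechst-stained 40 min. Nuclear DNA content imaged by fluorescence scanning (405 nm excitation, 500-530 nm emission); re-replication scored as increased high-intensity nuclei.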
MCF10A rereplic: A quantitative high throughput screen for small molecules that induce DNA re-replication in MCF 10a normal breast cells; AID 624296, 2012; MCF 10A DNA re-replication, Hoechst nuclear intensity, 48 h; Potency, µM (highest dose often 46.1 µM), actives largely listed as activators; 350,000 compounds, 2.9% hits; note: nearly all actives have a fitted effect of over 50% in size
Numbers stand for hits; n = inactive; u = inconclusive; x = no result given; [ ] = dose if it differs, or a comment. Unless noted, calls come from the whole dose curve; as a rule, active = well fitted activation curve with a large enough effect; inconclusive = small, poorly fitted or top-dose-only effect; inactive = no such curve, though single readings can be large or run the other way.

SMILES | Giardia killer | uPA generation | SW480 rerep | MCF10A rereplic
COc1cc2c(cc1OC)CN(C(=O)COc1ccccc1[N+](=O)[O-])CC2 | n | n | n | n
Oc1ccc(C2C=C(c3ccc(F)cc3)Nc3ncnn32)cc1 (stereo unspecified) | n | n | 10µM | n
CCOc1ccc(/C=C2\SC(=S)N(CCCC(=O)NCCCN3CCOCC3)C2=O)cc1 | n | n | 16µM | u
O=C(NCc1ccccc1Cl)C1CCN(c2cnccn2)CC1 | n | n | n | 0.52µM
CCC(=O)Nc1nc2ccccc2n1CCN1CCOCC1 | n | n | n | n
Cc1cc(C)cc(OCC(=O)Nc2nc(-c3cccnc3)cs2)c1 | n | n | n | n
O=[N+]([O-])c1ccc(N2N=C(c3ccco3)CC2c2ccccc2)cc1 (stereo unspecified) | n | n | u | 8.2µM
NC(N)=N/N=C/c1ccc(Br)cc1 | u | u | u | 18µM
CCOC(=O)Cc1c(C)nc2c(-c3cccc(Br)c3)c[nH]n2c1=O | n | n | 18µM | 7.3µM
CC(C)Cc1ccc(CN2CCCC(NC(=O)c3ccnn3C)C2)cc1 (stereo unspecified) | n | n | n | n
O=C(N/N=C/c1c[nH]c2ccccc12)C1COc2ccccc2O1 (stereo unspecified) | u | u | u | 21µM
CSc1cccc(NC(=S)NC(=O)CCc2ccccc2)c1 | n | n | u | 16µM
COc1ccc(-n2nnnc2SCC(=O)NCCc2ccccc2)cc1OC | n | n | n | n
N=c1sc2ccccc2n1-c1ccccc1 | n | x | u | u
Cc1cc(-n2c(SCC(=O)Nc3ccc(Br)cc3)nc3n[nH]c(C)c3c2=N)ccc1Cl | n | n | 18µM | 3.3µM
CCOc1ccc(C(=S)N2CCOCC2)cc1OC | n | n | n | n
COc1ccc(C(=O)NNC(=O)c2cccc(S(=O)(=O)N3CCOCC3)c2)cc1 | n | n | n | n
CCn1cc(Cl)c(C(=O)N2N=C3/C(=C/c4cccs4)CCCC3C2c2cccs2)n1 (stereo unspecified) | n | n | 18µM | n
CC(=O)N1CCN(Cc2nc3cc([N+](=O)[O-])ccc3n2C)CC1 | n | n | 2.9µM | n
O=C(Cc1ccccc1F)Nc1ccc(S(=O)(=O)N2CCCCC2)cc1 | n | n | u | n
CC1C=CC=CC=CC=CC=CC=CC=CC(OC2OC(C)C(O)C(N)C2O)CC2OC(O)(CC(O)CC(O)C(O)CCC(O)CC(O)CC(=O)OC(C)C(C)C1O)CC(O)C2C(=O)O (stereo unspecified) | n | n | 6.5µM | 3.3µM
CC(=O)OCC(NC(=O)C(CCCCNC(=O)OCc1ccccc1)NC(=O)OC(C)(C)C)C1OC(n2cc(F)c(=O)[nH]c2=O)C(OC(C)=O)C1OC(C)=O (stereo unspecified) | n | x | x | x
Cc1nn(-c2ccccc2)c(C)c1/C=N/NC(=O)c1cc(-c2cccs2)[nH]n1 | n | u | 0.65µM | n
CCC(C)Sc1cc(-c2nc3ccc(Cl)cn3c2NC2CCCCC2)ccc1OC (stereo unspecified) | n | n | u | u
Cc1cccc(Nc2cc(Cl)nc(SCC(=O)O)n2)c1C | x | x | n | n
SMILES | Giardia killer | uPA generation | SW480 rerep | MCF10A rereplic
O=C(N/N=C/c1c(O)ccc2ccccc12)Nc1ccccc1 | n | n | n | n
C=CCc1c(C)nc2cc(-c3ccc(C)cc3)[nH]n2c1=O | n | 11.2µM | n | n
O=C1/C(=C\c2ccco2)SC(=S)N1c1ccc(O)cc1 | n | n | 21µM | n
CSc1nc2cc(C)nn2c(-c2ccccc2Cl)c1C#N | n | n | n | n
COc1cc(/C=C2/CCC/C(=C\c3cc(O)c(OC)c(Cl)c3)C2=O)cc(Cl)c1O | n | n | 6.51µM | 2.06µM
COc1cc(C(=O)OCC(=O)Nc2sccc2C(N)=O)cc(OC)c1OC | n | 3.16µM | n | u
O=C(Cc1ccccc1)N/N=C/c1ccccc1OCc1ccc(Cl)cc1 | n | n | u | n
COc1ccccc1S(=O)(=O)Cc1ccc(C(=O)N2CCN(c3cccc(Cl)c3)CC2)o1 | n | n | u | 15µM
N#CC1=C(N)NC(SCc2ccccc2)=C(C#N)C12CCCCC2 | n | x | u | 8.2µM
CC(Oc1ccccc1)C(=O)Nc1nnc(S(=O)(=O)N2CCCCC2)s1 (stereo unspecified) | -83.5 | n | n | n
O=C(COC(=O)c1ncc(Cl)c(Cl)c1Cl)Nc1ccc(Cl)cn1 | n | n | n | n
COc1cccc(CNC(=O)c2cc3oc4ccccc4c3n2C)c1OC | n | n | n[9.22 µM] | u
O=c1c2ccccc2oc2ccc(-c3ccc4cc[nH]c4c3)cc12 | n | u | n | n
Cc1cc2oc3cc(NCCC4CCCN4C)ccc3c(=O)c2cc1C (stereo unspecified) | n | u | u | 16µM
COc1ccc(-c2nc(CS(=O)CC(=O)NCc3ccc4c(c3)OCO4)c(C)o2)cc1OC (stereo unspecified) | n | n | n | n
